Laboratory results as given in PubChem BioAssay (NCATS).
Activity calls are given as the source filed them. The call rests on the fitted dose curve.

Conditions: Ebola virus entry cell assay, ratio channel

| SMILES | AC50 | outcome |
| --- | --- | --- |
| CN(C)CC/C=C1\c2ccccc2COc2ccccc21 | 25.1 µM (active) | – |
| CN1CCC(=C2c3ccccc3C=Cc3ccccc32)CC1 | 14.1 µM (active) | – |
| COC(=O)C1=C(C)NC(C)=C(C(=O)OCCN(C)Cc2ccccc2)C1c1cccc([N+](=O)[O-])c1 (stereo not drawn) | 28.2 µM (active) | – |
| CN1CCN(CCCN2c3ccccc3Sc3ccc(C(F)(F)F)cc32)CC1 | 3.98 µM (active) | – |
| OCCN1CCN(CCCN2c3ccccc3Sc3ccc(Cl)cc32)CC1 | 5.62 µM (active) | – |
| C#C[C@]1(O)CC[C@H]2[C@@H]3CCC4=Cc5oncc5C[C@]4(C)[C@H]3CC[C@@]21C | 25.1 µM (active) | – |
| CN1CCc2cccc3c2[C@H]1Cc1ccc(O)c(O)c1-3 | – | inactive |
| CCOC(=O)C1(c2ccccc2)CCN(CCC(C#N)(c2ccccc2)c2ccccc2)CC1 | 14.1 µM (active) | – |
| CCN(CC)CCN1C(=O)CN=C(c2ccccc2F)c2cc(Cl)ccc21 | – | inactive |
| COc1cc2c(cc1OC)C(=O)C(CC1CCN(Cc3ccccc3)CC1)C2 (stereo not drawn) | – | inactive |
| COc1cc2ncnc(Nc3ccc(F)c(Cl)c3)c2cc1OCCCN1CCOCC1 | 15.8 µM (active) | – |
| CCCCc1oc2ccc(NS(C)(=O)=O)cc2c1C(=O)c1ccc(OCCCN(CCCC)CCCC)cc1 | 3.16 µM (active) | – |
| O=C1c2cccc3c2[C@H](CCC3)CN1[C@@H]1CN2CCC1CC2 | – | inactive |
| Oc1ccc(C2CNCCc3c2cc(O)c(O)c3Cl)cc1 (stereo not drawn) | – | inactive |
| CNC(=O)c1cc(Oc2ccc(NC(=O)Nc3ccc(Cl)c(C(F)(F)F)c3)cc2)ccn1 | – | inactive |
| CN1CCN(C2=Nc3cc(Cl)ccc3Nc3ccccc32)CC1 | – | inactive |
| Cc1c(O)cccc1C(=O)N[C@@H](CSc1ccccc1)[C@H](O)CN1C[C@H]2CCCC[C@H]2C[C@H]1C(=O)NC(C)(C)C | – | inactive |
| CCOC(=O)N1CCC(=C2c3ccc(Cl)cc3CCc3cccnc32)CC1 | – | inactive |
| CN(C)CCC=C1c2ccccc2CCc2ccccc21 | 11.2 µM (active) | – |

| SMILES | AC50 | outcome |
| --- | --- | --- |
| CN(C)CCC[C@@]1(c2ccc(F)cc2)OCc2cc(C#N)ccc21 | – | inactive |
| CNCCC(Oc1ccc(C(F)(F)F)cc1)c1ccccc1 (stereo not drawn) | 12.6 µM (active) | – |
| NC(=O)C(c1ccccc1)(c1ccccc1)[C@@H]1CCN(CCc2ccc3c(c2)CCO3)C1 | – | inactive |
| CN1CCN(C(c2ccccc2)c2ccccc2)CC1 | – | inactive |
| Nc1nc(N)c2nc(-c3ccccc3)c(N)nc2n1 | – | inactive |
| CNC1(C)C2CCC(C2)C1(C)C (stereo not drawn) | – | inactive |
| Cc1ccccc1C(=O)Nc1ccc(C(=O)N2CCCC(O)c3cc(Cl)ccc32)c(C)c1 (stereo not drawn) | – | inactive |
| CNCC[C@@H](Oc1ccccc1C)c1ccccc1 | 17.8 µM (active) | – |
| CN(C)CCCN1c2ccccc2CCc2ccc(Cl)cc21 | 6.31 µM (active) | – |
| CC12CC3CC(C)(C1)CC(N)(C3)C2 | – | inactive |
| CCN(CC)C(=S)SSC(=S)N(CC)CC | – | inactive |
| CN1CCC[C@@H]1Cc1c[nH]c2ccc(CCS(=O)(=O)c3ccccc3)cc12 | – | inactive |
| COC(=O)C1=C(C)NC(C)=C(C(=O)OCC(C)C)C1c1ccccc1[N+](=O)[O-] (stereo not drawn) | – | inactive |
| OC(CCN1CCCC1)(c1ccccc1)C1CCCCC1 (stereo not drawn) | 20 µM (active) | – |
| Cc1ncc([N+](=O)[O-])n1CCO | – | inactive |
| Cc1ccc(NC(=O)c2ccc(CN3CCN(C)CC3)cc2)cc1Nc1nccc(-c2cccnc2)n1 | 28.2 µM (active) | – |
| CCC(=O)C(CC(C)N(C)C)(c1ccccc1)c1ccccc1 (stereo not drawn) | 15.8 µM (active) | – |
| Cc1nc(Nc2ncc(C(=O)Nc3c(C)cccc3Cl)s2)cc(N2CCN(CCO)CC2)n1 | 28.2 µM (active) | – |
| COC(=O)[C@H]1[C@H]2C[C@@H]3c4[nH]c5cc(OC)ccc5c4CCN3C[C@H]2C[C@@H](OC(=O)c2cc(OC)c(OC)c(OC)c2)[C@@H]1OC | – | inactive |
